According to PubChem BioAssay:
Calls of active or inactive are those of the source.

Tests used:
[1] = target: Albumin (Bos taurus) (UniProt P02769); assay: compounds binding labelled BSA control protein – biochemical, small-molecule microarray, Alexa647 label, 635/667 nm fluorescence, artefact control for SMM control protein annotation, profiling panel (AID 1118); conditions: BSA-A647 binding, fluorescence 635 nm, higher = more signal;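 further: score merges 667 nm emission intensity and signal-to-noise per printed compound spot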
[2] = probe aXIP binding to arrayed compounds – biochemical, NeuroSMM set, 635/667 nm fluorescence, primary screen (AID 1119); conditions: small-molecule microarray, higher = more signal, called active from +8 up or from −8 down;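 further: probe is the protein aXip251-270 applied at 1 µg/mL to compound-printed slides; binding of probe to printed compounds measured as 667 nm fluorescence plus signal to noise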
[3] = probe aNOTCH3 binding on compound microarray – biochemical, small-molecule microarray, 635/667 nm fluorescence, primary screen (AID 1120); conditions: higher = more signal;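 further: probe is a biotin-tagged antibody raised against NOTCH3 rather than NOTCH3 protein; score merges spot fluorescence near 667 nm with spot signal to noise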
[4] = probe aNOTCH2 binding on compound microarray – biochemical, small-molecule microarray, 635/667 nm fluorescence, primary screen (AID 1121); conditions: higher = more signal;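 further: score merges feature fluorescence read at 667 nm with its signal to noise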
[5] = target: Carbonic anhydrase 2 (Homo sapiens) (UniProt P00918); assay: compounds binding carbonic anhydrase 2 – biochemical, small-molecule microarray, Alexa647-labelled CAII, profiling panel (AID 1122); conditions: CAII-A647 binding fluorescence, higher = more signal
[6] = COS7 lysate on small-molecule microarray, probe aHis, 635 nm (AID 1123); conditions: COS7 cell lysate, fluorescence, higher = more signal;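 further: z-score combines 667nm fluorescence intensity with signal-to-noise per printed compound spot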
[7] = probe aLAP1 signal on lysate-treated microarray – cell lysate, small-molecule microarray, COS7 lysate, primary screen (AID 1124); conditions: probe aLAP1, fluorescence, higher = more signal;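 further: lysate comes from COS7 cells expressing LAP1 and is applied at 0.3 µg/mL; score merges spot fluorescence near 667 nm with signal-to-noise over triplicate slides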
[8] = system: Sam68 (KHDRBS1); assay: compounds binding KHDRBS1 protein – biochemical, small-molecule microarray, 635 nm fluorescence, primary screen (AID 1125); conditions: higher = more signal;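 further: score merges 667 nm channel intensity with signal to noise over triplicate slides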
[9] = system: Chordin-like protein 2 (CHRDL2); assay: compounds binding chordin-like 2 – biochemical, small-molecule microarray, 635 nm fluorescence, primary screen (AID 1126); conditions: fluorescence 635 nm, higher = more signal;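 further: printed compound slides probed with Chrdl2 protein at 4 µg/mL for 1 h at 4 C; score merges 667 nm emission intensity with signal to noise over three replicate slides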
[10] = target: Concanavalin-A (Canavalia ensiformis) (UniProt P02866); assay: compounds binding concanavalin A lectin – biochemical, small-molecule microarray, Alexa647 label, 635 nm, artefact control for SMM control protein annotation, primary screen (AID 1127); conditions: ConA-A647 binding fluorescence, higher = more signal;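 further: z combines 667 nm emission intensity with signal-to-noise across three replicate slides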
[11] = compounds binding Alexa647 anti-His antibody – biochemical, small-molecule microarray, 635 nm fluorescence, artefact control for SMM control protein annotation, primary screen (AID 1128); conditions: higher = more signal;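 further: score merges feature fluorescence with signal-to-noise for each printed compound spot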
[12] = system: Human papillomavirus type 1a E7 protein (residues 1-88); assay: HPV1a E7 small-molecule binders, primary screen, biochemical, small-molecule microarray, residues 1-88, 635 nm (AID 1129); conditions: small-molecule microarray binding, fluorescence 635 nm; higher = more signal
[13] = target: Focal adhesion kinase 1 (Homo sapiens) (UniProt Q05397); assay: PTK2 protein binding on printed compound slides – biochemical, small-molecule microarray, 635/667 nm fluorescence, BSA, DTT, primary screen (AID 1130); conditions: 635 nm fluorescence, higher = more signal;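 further: composite of spot emission at 667 nm and signal to noise over triplicate slides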
[14] = system: Fibrinogen (Alexa647-labelled); assay: Alexa647-fibrinogen binding to printed small molecules – biochemical, small-molecule microarray, 635/667 nm fluorescence, artefact control for SMM control-protein annotation, profiling panel (AID 1131); conditions: fibrinogen-A647 binding fluorescence, higher = more signal;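 further: z-score merges 667 nm fluorescence with per-spot signal-to-noise over triplicate slides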
[15] = target: Follistatin (Homo sapiens) (UniProt P19883); assay: FST protein binding to printed compounds – biochemical, small-molecule microarray, 635/667 nm fluorescence, primary screen (AID 1132); conditions: 635 nm fluorescence, higher = more signal
[16] = target: Fibroblast growth factor 2 (Homo sapiens) (UniProt P09038); assay: basic fibroblast growth factor binding to printed compounds – biochemical, small-molecule microarray, 635/667 nm fluorescence, primary screen (AID 1133); conditions: FGF2, fluorescence 635/667, higher = more signal
[17] = JC-1 mitochondrial potential readout, lung cancer cells – cell-based, A549, JC-1 fluorescence, basal, 24 h, 100 nL, profiling panel (AID 1138); conditions: higher = more signal;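 further: A549 lung adenocarcinoma cells under basal conditions with no added stimulus; test concentration not given here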
[18] = system: Lefty1; assay: Lefty1 protein binding to printed compounds – biochemical, small-molecule microarray, 635/667 nm fluorescence, primary screen (AID 1139); conditions: fluorescence 635/667, higher = more signal
[19] = system: wheat germ agglutinin (Triticum aestivum), Alexa647-labelled; assay: Alexa647-WGA lectin binding to printed small molecules – biochemical, small-molecule microarray, 635/667 nm fluorescence, artefact control for SMM control-protein annotation, profiling panel (AID 1140); conditions: WGA-A647 binding, 635 nm fluorescence, higher = more signal;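 further: score merges 667 nm feature emission with signal to noise over triplicate slides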
[20] = target: Luciferin 4-monooxygenase (Photinus pyralis) (UniProt P08659); assay: inhibition of purified Photinus pyralis luciferase – biochemical, luminescence, purified enzyme, 2006 set, primary screen (AID 1141); conditions: purified firefly luciferase, SteadyGlo luminescence, 30 min; higher = more signal, called active from +8 up or from −8 down;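 further: cell-free assay with purified firefly luciferase at 100 ng per well in PBS; test concentration not given here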
Chain of Luciferin 4-monooxygenase (Photinus pyralis) (P08659 whole entry, looked up): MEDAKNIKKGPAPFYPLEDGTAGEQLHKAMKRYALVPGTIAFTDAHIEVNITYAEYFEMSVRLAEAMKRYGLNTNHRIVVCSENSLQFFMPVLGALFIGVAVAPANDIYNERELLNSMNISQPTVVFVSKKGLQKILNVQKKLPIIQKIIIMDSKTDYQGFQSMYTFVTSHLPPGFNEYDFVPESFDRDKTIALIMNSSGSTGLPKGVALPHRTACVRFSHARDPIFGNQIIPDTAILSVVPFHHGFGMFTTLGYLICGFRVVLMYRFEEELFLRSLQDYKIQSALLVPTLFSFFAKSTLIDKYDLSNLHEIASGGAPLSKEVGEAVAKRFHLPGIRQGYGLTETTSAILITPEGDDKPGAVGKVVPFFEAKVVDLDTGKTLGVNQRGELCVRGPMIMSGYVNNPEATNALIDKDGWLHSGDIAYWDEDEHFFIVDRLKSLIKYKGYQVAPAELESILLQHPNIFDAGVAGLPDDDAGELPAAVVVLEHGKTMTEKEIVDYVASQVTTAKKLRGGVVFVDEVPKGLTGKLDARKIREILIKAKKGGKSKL

Chain of Follistatin (Homo sapiens) (P19883 whole entry, looked up): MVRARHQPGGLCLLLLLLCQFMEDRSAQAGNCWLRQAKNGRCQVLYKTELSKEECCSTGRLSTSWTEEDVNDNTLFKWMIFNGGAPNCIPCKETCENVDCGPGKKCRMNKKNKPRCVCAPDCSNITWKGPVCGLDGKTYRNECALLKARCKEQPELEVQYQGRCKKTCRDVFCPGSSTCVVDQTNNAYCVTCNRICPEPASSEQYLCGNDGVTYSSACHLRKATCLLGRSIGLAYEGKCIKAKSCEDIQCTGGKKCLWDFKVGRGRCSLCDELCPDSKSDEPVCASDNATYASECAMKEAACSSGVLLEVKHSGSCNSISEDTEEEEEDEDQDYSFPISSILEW
Chain of Focal adhesion kinase 1 (Homo sapiens) (Q05397 whole entry, looked up): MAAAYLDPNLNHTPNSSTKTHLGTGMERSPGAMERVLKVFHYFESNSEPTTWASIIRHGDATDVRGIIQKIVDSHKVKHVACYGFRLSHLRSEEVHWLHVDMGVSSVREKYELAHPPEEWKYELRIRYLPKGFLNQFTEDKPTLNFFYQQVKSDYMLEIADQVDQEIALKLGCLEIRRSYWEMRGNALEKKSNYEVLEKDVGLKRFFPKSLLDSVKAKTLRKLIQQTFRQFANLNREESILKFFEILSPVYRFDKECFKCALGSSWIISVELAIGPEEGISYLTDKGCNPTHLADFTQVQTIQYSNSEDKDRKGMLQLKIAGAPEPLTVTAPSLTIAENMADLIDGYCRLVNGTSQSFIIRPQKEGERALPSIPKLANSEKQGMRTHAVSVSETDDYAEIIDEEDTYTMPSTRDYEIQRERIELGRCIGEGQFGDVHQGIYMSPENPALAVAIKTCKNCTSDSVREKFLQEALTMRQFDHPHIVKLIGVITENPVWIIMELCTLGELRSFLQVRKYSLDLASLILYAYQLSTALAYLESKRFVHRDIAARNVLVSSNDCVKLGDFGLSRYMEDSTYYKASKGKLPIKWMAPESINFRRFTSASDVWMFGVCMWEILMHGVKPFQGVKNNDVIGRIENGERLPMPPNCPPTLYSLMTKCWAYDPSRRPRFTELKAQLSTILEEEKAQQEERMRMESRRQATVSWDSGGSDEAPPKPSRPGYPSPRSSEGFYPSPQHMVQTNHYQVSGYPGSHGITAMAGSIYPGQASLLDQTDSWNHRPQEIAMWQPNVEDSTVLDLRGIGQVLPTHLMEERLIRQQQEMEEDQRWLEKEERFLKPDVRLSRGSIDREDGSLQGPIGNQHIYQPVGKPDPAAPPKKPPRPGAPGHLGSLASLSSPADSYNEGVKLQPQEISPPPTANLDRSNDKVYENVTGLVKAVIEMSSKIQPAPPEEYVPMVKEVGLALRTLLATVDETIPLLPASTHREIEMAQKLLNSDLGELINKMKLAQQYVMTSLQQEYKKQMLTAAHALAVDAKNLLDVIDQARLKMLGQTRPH
Chain of Fibroblast growth factor 2 (Homo sapiens) (P09038 whole entry, looked up): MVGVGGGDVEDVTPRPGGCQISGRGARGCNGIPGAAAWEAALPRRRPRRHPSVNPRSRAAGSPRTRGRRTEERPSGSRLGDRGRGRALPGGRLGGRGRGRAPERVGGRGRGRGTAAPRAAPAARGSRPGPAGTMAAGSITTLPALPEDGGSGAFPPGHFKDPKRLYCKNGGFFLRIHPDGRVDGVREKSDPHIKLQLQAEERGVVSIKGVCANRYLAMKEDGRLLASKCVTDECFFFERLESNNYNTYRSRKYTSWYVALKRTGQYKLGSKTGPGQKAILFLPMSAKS
Chain of Concanavalin-A (Canavalia ensiformis) (P02866 whole entry, looked up): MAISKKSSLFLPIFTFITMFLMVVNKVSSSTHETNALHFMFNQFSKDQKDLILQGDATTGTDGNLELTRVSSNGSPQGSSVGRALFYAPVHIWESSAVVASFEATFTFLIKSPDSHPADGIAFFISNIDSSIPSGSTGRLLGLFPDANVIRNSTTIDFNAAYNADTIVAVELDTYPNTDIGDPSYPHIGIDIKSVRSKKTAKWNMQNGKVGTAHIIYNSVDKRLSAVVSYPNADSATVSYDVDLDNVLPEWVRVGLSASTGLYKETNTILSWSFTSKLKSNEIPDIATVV
Chain of Albumin (Bos taurus) (P02769 whole entry, looked up): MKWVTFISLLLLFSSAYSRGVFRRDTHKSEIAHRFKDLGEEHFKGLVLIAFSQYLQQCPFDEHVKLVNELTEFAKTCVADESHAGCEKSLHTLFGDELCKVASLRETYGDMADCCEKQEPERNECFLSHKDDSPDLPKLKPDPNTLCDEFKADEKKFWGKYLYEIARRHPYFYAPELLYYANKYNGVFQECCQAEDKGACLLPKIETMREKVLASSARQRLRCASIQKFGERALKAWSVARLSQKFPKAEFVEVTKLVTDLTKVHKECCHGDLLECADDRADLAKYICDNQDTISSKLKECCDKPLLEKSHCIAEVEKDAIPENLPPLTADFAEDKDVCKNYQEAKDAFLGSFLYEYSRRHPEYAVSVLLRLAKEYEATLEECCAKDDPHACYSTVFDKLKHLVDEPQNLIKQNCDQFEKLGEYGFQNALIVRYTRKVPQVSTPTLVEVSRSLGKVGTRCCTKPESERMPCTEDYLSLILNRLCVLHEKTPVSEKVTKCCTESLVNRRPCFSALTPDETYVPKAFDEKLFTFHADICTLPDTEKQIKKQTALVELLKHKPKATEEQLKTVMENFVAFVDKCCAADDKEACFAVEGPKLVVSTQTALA

Compound	composite z-score [1]	composite Z-score [2]	composite z-score [3]	composite z-score [4]	composite z-score [5]	composite z-score [6]	composite z-score [7]	composite z-score [8]	composite z-score [9]	composite z-score [10]	composite z-score [11]	composite z-score [12]	composite z-score [13]	composite z-score [14]	composite z-score [15]	composite z-score [16]	z-score [17]	composite z-score [18]	composite z-score [19]	z-score [20]
COCCCNC(=O)[C@@]1(C)c2ccccc2C(=O)N(Cc2cc(F)cc(C(F)(F)F)c2)[C@H]1c1ccc(CO)cc1	-1.33	0.0737 (inactive)	-0.336	-0.126	0.74	2.01	0.346	0.0363	-1.94	-0.453	-0.224	-1.01	-0.706	-1.61	-1.48	-0.521	1.25	-1.73	-1.26	-1.13 (inactive)
C=C(C1=CCN(S(=O)(=O)c2ccc(C)cc2)C1)[C@@H](OC(C)=O)[C@@H]1CCCN1S(=O)(=O)c1ccccc1[N+](=O)[O-]	-1.41	-0.0256 (inactive)	-0.127	-0.194	0.139	0.586	-0.273	-0.339	-0.486	-1.53	0.0491	0.128	0.137	-1.38	-0.273	-0.343	1.7	-0.0118	-1.42	-1.35 (inactive)
COCCCNC(=O)[C@@]1(Cc2ccccc2CN=[N+]=[N-])COC(c2ccc(OCCCO)cc2)=N1	0.922	0.536 (inactive)	0.248	0.0261	0.673	2.83	0.413	1.3	-2.16	1.13	2.69	1.21	0.759	0.479	0.186	-0.742	1.79	-0.713	1.03	-1.59 (inactive)
O=C1c2ccccc2[C@@]2(Cc3ccccc3N(CC(F)(F)F)C2=O)[C@H](c2ccc(CO)cc2)N1Cc1ccccc1C(F)(F)F	-1.22	0.112 (inactive)	-0.0647	-0.159	0.272	-0.229	0.134	-0.142	-2.04	-1.83	-1.58	-2.19	-0.795	-1.47	-2.04	-0.882	0.972	-1.87	-1.69	-0.903 (inactive)
C=CCN1C(=O)[C@@]2(O[C@@H](CCO)[C@H]([Si](C)(C)c3ccc(OC)cc3)[C@H]2C)c2cc(N3C(=O)c4cccc5cccc3c45)ccc21	0.691	-0.159 (inactive)	0.0425	-0.0956	0.355	0.964	1.13	0.897	-0.487	1.06	2.09	1	0.617	0.302	-0.233	-0.145	-0.456	-0.272	0.525	-1.53 (inactive)
O=C(NCc1ccccc1)[C@@H]1c2ccccc2C(=O)N(Cc2ccccc2Cl)[C@H]1c1ccc(CO)cc1	-0.0154	1.24 (inactive)	0.0749	-0.0165	0.693	2.36	0.954	1.35	0.702	1.13	2.46	1.17	0.719	0.562	1.47	1.22	1.88	0.817	0.704	-1.01 (inactive)
C=CCNC(=O)[C@H]1[C@@H]2C(=O)O[C@@H](c3ccccc3)[C@@H](c3ccccc3)N2[C@@H](c2ccc(OCCO)cc2)[C@]12C(=O)Nc1ccc(C#CCCO)cc12	0.321	0.512 (inactive)	0.116	-0.13	0.394	1.86	0.725	1.14	0.089	0.783	-0.0886	1.11	0.418	0.61	1.3	0.327	0.187	0.909	1.06	-0.969 (inactive)
COc1ccc([Si](C)(C)[C@@H]2[C@@H](CC(=O)N3CCC[C@H]3CO)O[C@]3(C(=O)N(Cc4ccc(I)cc4)c4ccccc43)[C@H]2C)cc1	-1.32	-0.36 (inactive)	-0.0328	-0.0707	-0.0226	0.713	0.147	1.32	1.06	1.19	1.14	0.989	0.178	0.584	1.34	1.56	1.05	1.12	1.07	-0.765 (inactive)
C=C(/C(=C/C[C@H](OC(=O)c1ccncc1)c1cccc(OCCO)c1)c1cc(C(=O)OC)ccc1OC)C(C)C	-0.768	0.415 (inactive)	-0.16	-0.12	0.47	0.239	0.11	1.12	-1.23	0.505	-0.538	0.101	0.72	-0.188	-0.0075	0.266	2	0.411	0.844	-0.979 (inactive)
